DRD3 agonist: agonists of human D3 dopamine receptor; hit rate 0.58% among 410,000; max activation, %; D3R DiscoveRx beta-arrestin cells, luminescence, 90 min; P35462; in the data active = max activation above about 30%; also: 0% is about no effect
Target sequence (P35462 whole entry, looked up): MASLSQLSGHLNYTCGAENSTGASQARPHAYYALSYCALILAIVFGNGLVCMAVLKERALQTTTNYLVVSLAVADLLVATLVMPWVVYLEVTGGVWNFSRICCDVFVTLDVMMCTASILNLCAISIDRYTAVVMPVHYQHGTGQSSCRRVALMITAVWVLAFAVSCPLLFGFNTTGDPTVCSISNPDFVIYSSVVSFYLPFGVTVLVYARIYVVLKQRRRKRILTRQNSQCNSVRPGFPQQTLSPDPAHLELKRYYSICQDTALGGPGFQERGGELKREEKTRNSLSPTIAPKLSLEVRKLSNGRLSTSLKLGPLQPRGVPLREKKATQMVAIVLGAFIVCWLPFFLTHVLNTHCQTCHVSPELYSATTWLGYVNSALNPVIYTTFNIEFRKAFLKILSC
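Cells at 1500/well, incubated overnight, then treated with pinned compounds (dopamine as control) for 90 min at 37 degrees C. DiscoveRx reagent added for 30 - 60 minutes at room temperature; luminescence read.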
D1 PAM: enhances dopamine response at the human D1 receptor; P21728; HEK293 TREx D1 cells, calcium flux, dopamine EC20 potentiation; potentiation, % at 10 µM; hit rate 0.036% among 360,000; in the data active = potentiation above about 30%; also: 0% is about no effect
D1 antagonist: antagonists of human D1 dopamine receptor; P21728; HEK293 TREx D1 cells, calcium flux, dopamine EC80; hits give low values; activity change, negative = inhibition, % at 10 µM; hit rate 3.2% among 360,000; AID 504652; in the data active = activity change below about -30%; also: % is scaled to controls: 0 for no effect and ±100 for the full control effect
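Using tetracycline-induced force-coupled D1 Hek293 cells and a calcium dye, signals were followed for 180 s after compound, then for 180 s after EC80 dopamine, to detect inhibitors.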
D1 ag: human D1 receptor agonism | P21728 | HEK293 T-REx D1 cells, calcium flux, agonist mode | activation, % at 2 µM | hit rate 1% among 360,000 | AID 504660; in the data active = activation above about 30%; also: 0% is about no effect
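Tetracycline-induced HEK293 TREx D1 cells, force-coupled to calcium signalling, were dye-loaded with a no-wash calcium kit. Compound was pin-added after a 10 s baseline. Fluorescence was read kinetically at 1 cycle/s for 180 s, with calcium rises flagged as agonism.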
DRD3 antagonist: blocks the human D3 dopamine receptor; D3R cells, DiscoveRx beta-arrestin luminescence, antagonist mode; hits give low values; max response, negative = inhibition, %; hit rate 2.5% among 360,000; in the data active = max response below about -50%; inconclusive = no clear call, values can overlap the other calls; also: % is scaled to controls: 0 for no effect and ±100 for the full control effect
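Cells plated overnight at 1500 cells/well, then exposed to library compounds with dopamine controls for 90 minutes at 37 degrees C. DiscoveRx reagent added for 30–60 minutes at room temperature; luminescence read, quantitative HTS format.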
* marks the source's active call; other numbers are inactive results. An excerpt weighted towards active compounds, which were near 6% of everything screened.

How did CCCCn1cc(S(=O)(=O)c2ccc(Cl)cc2)c(=O)c2cc(F)c(N3CCCCC3)cc21 do in these assays?
DRD3 agonist: -10; D1 PAM: 1; D1 antagonist: 7; D1 ag: 0

What do the screens show for `Cc1cccc(N(C)C(=O)CCS(=O)(=O)c2ccc3c(c2)n(C)c(=O)c(=O)n3C)c1`?
DRD3 agonist: 4; D1 PAM: -5; D1 antagonist: -32*; D1 ag: -1

What do the screens show for `O=c1[nH]cnc2c1c(-c1ccccc1)cn2-c1ccc(Br)cc1`?
DRD3 agonist: -3; D1 PAM: -16; D1 antagonist: -45*; D1 ag: 0; DRD3 antagonist: inconclusive

How did O=C(NCc1ccco1)c1cccc2c1C(=O)c1ccc(N3CCC(Cc4ccccc4)CC3)cc1S2(=O)=O do in these assays?
DRD3 agonist: 31*; DRD3 antagonist: 68

Results for Cc1ccc(C(=O)NC2CCN(CCCC(=O)c3ccc(F)cc3)CC2)cc1 ?
DRD3 agonist: -10; D1 PAM: -10; D1 antagonist: -38*; D1 ag: 3; DRD3 antagonist: -28

What do the screens show for `COCC(C)N1CCC(Oc2ccc(C(=O)N3CCCC3)cc2)CC1` (centres undefined)?
DRD3 agonist: 4; D1 PAM: -2; D1 antagonist: 2; D1 ag: 2; DRD3 antagonist: 6

What do the screens show for `CCSc1nnc(N2C(=O)C(O)=C(C(=O)c3ccco3)C2c2cccc(OC)c2)s1` (centres undefined)?
DRD3 agonist: -12; D1 PAM: -5; D1 antagonist: 0; D1 ag: 77*; DRD3 antagonist: -5

Results for Cc1ccc2nc(NC(=O)CSc3cc(C)[nH]c(=O)n3)sc2c1 ?
DRD3 agonist: -7; D1 PAM: 6; D1 ag: 2

Results for CCc1ccc(CN2CCCC(CNC(=O)c3cc(OC)cc(OC)c3)C2)cc1 (centres undefined) ?
DRD3 agonist: -17; D1 PAM: 0; D1 antagonist: -37*; D1 ag: 9; DRD3 antagonist: -18

What do the screens show for `Cc1cc(C)cc(C(=O)NC(CC(N)=O)c2ccc(N3CCC(Br)CC3)c([N+](=O)[O-])c2)c1` (centres undefined)?
DRD3 agonist: 32*; D1 PAM: -6; D1 antagonist: -6; D1 ag: 1; DRD3 antagonist: 0

How did C=CCN1c2ccccc2[C@]23C[C@@H](C(=O)OC)N(C(=O)C4CCC4)C2=NC(C(=O)OC)=C(C(=O)OC)[C@H]13 do in these assays?
DRD3 agonist: -19; D1 PAM: -1; D1 antagonist: -20; D1 ag: 6; DRD3 antagonist: 0

How did Cc1ccc(C(=O)c2cn(Cc3ccccc3C)c3nc(C)ccc3c2=O)cc1 do in these assays?
DRD3 agonist: 2; D1 PAM: 0; D1 antagonist: 8; D1 ag: 7

What do the screens show for `O=[N+]([O-])c1ccc(Nc2ccc3ccccc3c2)nc1`?
DRD3 agonist: -16; D1 PAM: -10; D1 antagonist: -34*; D1 ag: 3; DRD3 antagonist: -107*

Results for CC1(C)Oc2ccc(C(=O)NN)cc2NC1=O ?
DRD3 agonist: 1; D1 PAM: -12; D1 antagonist: -38*; D1 ag: 2; DRD3 antagonist: 2

How did O=c1c2ccccc2oc2nc(-c3ccco3)n(-c3ccccc3)c(=O)c12 do in these assays?
DRD3 agonist: -10; D1 PAM: -6; D1 antagonist: 8; D1 ag: 5; DRD3 antagonist: -18

What do the screens show for `CCOc1cc(CNCCSc2nnnn2-c2ccccc2)cc(Cl)c1OC`?
DRD3 agonist: -17; D1 PAM: 1; D1 antagonist: -2; D1 ag: 40*

Results for CC(=O)c1ccc(OCC(O)CN2CCN(CCN3C(=O)c4cccc5cccc(c45)C3=O)CC2)cc1 (centres undefined) ?
DRD3 agonist: 1; D1 PAM: -3; D1 antagonist: -1; D1 ag: 1; DRD3 antagonist: 12

What do the screens show for `Cc1cc(C)n(-c2nc(NC(C)C)nc(NC(C)C)n2)n1`?
DRD3 agonist: -2; D1 PAM: 1; D1 antagonist: 23; D1 ag: 2; DRD3 antagonist: -51*

What do the screens show for `Cc1ccc(S(=O)(=O)c2cn(Cc3ccccc3)c3cc(N4CCCCC4)c(F)cc3c2=O)cc1`?
DRD3 agonist: 0; D1 PAM: -3; D1 antagonist: -12; D1 ag: -1

How did CCN(CC)C(=O)CSc1nc(C)cc(C)c1C#N do in these assays?
DRD3 agonist: -7; D1 PAM: 3; D1 antagonist: 11; D1 ag: 1; DRD3 antagonist: -25

What do the screens show for `COC(=O)c1cc(NC(=O)c2oc(=O)c3ccccc3c2-c2ccccc2)cc(C(=O)OC)c1`?
DRD3 agonist: 2; D1 PAM: 4; D1 antagonist: 5; D1 ag: 0

How did CCCCNC(=O)COC(=O)c1cc(C)nc2ccccc12 do in these assays?
DRD3 agonist: 16; D1 PAM: 8; D1 antagonist: 1; D1 ag: 3; DRD3 antagonist: 21

Results for CC(C)CCOc1ccc(C(=O)NCC2OCCc3ccccc32)cc1 (centres undefined) ?
DRD3 agonist: 10; D1 PAM: -3; D1 antagonist: -2; D1 ag: 12

What do the screens show for `COc1ccc(N2CCN(CC(O)COc3ccccc3[N+](=O)[O-])CC2)cc1` (centres undefined)?
DRD3 agonist: -12; D1 PAM: -7; D1 antagonist: -20; D1 ag: 5; DRD3 antagonist: -54*

How did CC(C)(C)OC(=O)C[C@H]1C/C=C\C[C@@H](CC(=O)NCCO)C(=O)NC[C@H](c2ccccc2)OC1=O do in these assays?
DRD3 agonist: 17; DRD3 antagonist: 29

Results for O=S(=O)(c1ccc2c(c1)OCCO2)N1CCN(S(=O)(=O)c2ccccc2Cl)CC1 ?
D1 PAM: -3; D1 antagonist: -12; D1 ag: 3

What do the screens show for `O=C(NCCCn1ccnc1)c1ccc(NS(=O)(=O)c2ccc(Cl)c(Cl)c2)cc1`?
DRD3 agonist: -12; D1 PAM: 11; D1 antagonist: 0; D1 ag: 34*; DRD3 antagonist: -6

Results for CCOc1ccc(NC(=O)CCCc2nnc3n(C)c(=O)c4sccc4n23)cc1 ?
DRD3 agonist: 7; D1 PAM: -2; D1 antagonist: 8; D1 ag: -1

How did COc1ccc(CNC(=O)CN2C(=O)c3cccnc3Oc3ccc(C)cc32)cc1 do in these assays?
DRD3 agonist: -17; D1 PAM: 0; D1 antagonist: -10; D1 ag: -1

What do the screens show for `Cc1ccc(S(=O)(=O)NCCCN2CCOCC2)cc1C`?
DRD3 agonist: -1; D1 PAM: -6; D1 antagonist: 1; D1 ag: 1; DRD3 antagonist: -67*

What do the screens show for `Cc1nn(C)c2c1c(C(F)(F)F)cc(=O)n2CC(=O)N1CCC(C)CC1`?
DRD3 agonist: 8; D1 PAM: 2; D1 antagonist: -19; D1 ag: 0

How did O=C(C1CCC1)N1CCN(c2ccc(C(F)(F)F)cc2[N+](=O)[O-])CC1 do in these assays?
DRD3 agonist: -4; D1 PAM: -8; D1 antagonist: -40*; D1 ag: 10; DRD3 antagonist: 7

What do the screens show for `C#CCOCCOCCOCCNc1nc(N2CCN(C(=O)CCCCCCCCCCNC(=O)Cn3cc(CCCCCN)nn3)CC2)nc(N2CCN(C(=O)CCCCCCCCCCNC(=O)[C@H]([C@@H](C)CC)n3cc(CCCCN=C(N)N)nn3)CC2)n1`?
DRD3 agonist: -34; D1 PAM: -4; D1 antagonist: 12; D1 ag: 2; DRD3 antagonist: -63*
